Results taken from PubChem BioAssay (Tox21).
Results filed as inconclusive are left out. Activity calls are given as the source filed them. Unless noted, calls follow the shape of the dose curve; as a rule, active = well fitted curve in the direction sought with a large enough effect in the repeat runs; inconclusive = weak or mixed curves; inactive = no such curve, though single readings can be large; an effect the other way counts as inactive or inconclusive.

Experiments:
[1] = qHTS assay for small molecule agonists of the p53 signaling pathway (AID 651631; calls by dose curve; also: nearly all actives have a fitted effect of over 15% in size)
Procedure, shortened: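 Stably transfected HCT-116 cells (beta-lactamase behind p53 response elements) get compounds after a 5 h settling period; 16 h later at 37 °C, FRET substrate is loaded and fluorescence read after 2 h.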

[2] = qHTS assay for small molecules that induce genotoxicity in human embryonic kidney cells expressing luciferase-tagged ATAD5 (AID 651632); also: nearly all actives have a fitted effect of over 15% in size
Procedure, shortened: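 Increased luciferase signal from ATAD5-tagged reporter cells indicates DNA-damage-driven ATAD5 induction. HEK293T cells are treated for 16 hr at 37C before detection with Amplite.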

[3] = qHTS assay for small molecule agonists of the p53 signaling pathway - cell viability (AID 651633; calls by dose curve;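 also: p53RE-bla HCT reporter cells with a stable beta-lactamase p53 reporter; series mostly up to about 83 µM; nearly all actives have a fitted effect of over 30% in size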)
Procedure, shortened: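 Viability counter-read: CellTiter-Glo luminescence (30 min, room temperature) in the same p53RE-bla plates. These plates had been exposed to compounds for 16 h at 37 C.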

[4] = qHTS assay for small molecules that induce genotoxicity in human embryonic kidney cells expressing luciferase-tagged ATAD5 - cell viability (AID 651634; calls by dose curve; also: nearly all actives have a fitted effect of over 25% in size)
Procedure, shortened: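 Cytotoxicity counterscreen in HEK293T cells bearing an ATAD5-luciferase reporter: live-cell protease activity measured by CellTiter-Fluor fluorescence after 15.5 hr compound exposure.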

[5] = qHTS assay for small molecule disruptors of the mitochondrial membrane potential - cell viability (AID 720634; calls by dose curve;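 also: human HepG2 liver cancer cells; series mostly up to about 83 µM; nearly all actives have a fitted effect of over 20% in size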)
Procedure, shortened: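 After overnight attachment at 37 C, HepG2 cells received compound or DMSO vehicle for 1 hr. Viability is then taken from ATP-driven luminescence following a 30 min room-temperature CellTiter-Glo step.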

[6] = qHTS assay for small molecule disruptors of the mitochondrial membrane potential (AID 720635)
Procedure, shortened: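 Mitochondrial membrane potential tracked with Mito-MPS dye, red aggregates (ex 540/em 590 nm) against green monomers (ex 490/em 535 nm). Compound treatment 1 hr at 37C, dye 30 min in HepG2.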

[7] = qHTS assay to test for compound auto fluorescence at 590 nm (red) in HepG2 cells (AID 720674)
Procedure, shortened: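 Red autofluorescence (Ex/Em 540/590 nm, Rose Bengal sodium equivalents) was measured in HepG2 cells, 2,000 per well in MEM plus 10% FBS, plated overnight at 37 C. Readings were taken 1 hr after adding 23 nL compound or DMSO, at 37 C and 5% CO2.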

[8] = qHTS assay to test for compound auto fluorescence at 535 nm (green) in HepG2 cells (AID 720675)
[9] = qHTS assay to test for compound auto fluorescence at 460 nm (blue) in HEK293 cells (AID 720678)
Procedure, shortened: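 HEK293 cells (2,000/well, medium with 10% dialyzed FBS) attached 4-5 hr, then exposed to compound overnight at 37C, 5% CO2. Blue fluorescence read at 405/460 nm, with triamterene as reference fluorophore.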

[10] = qHTS assay to test for compound auto fluorescence at 535 nm (green) in HEK293 cells (AID 720680)
[11] = qHTS assay to test for compound auto fluorescence at 460 nm (blue) in HEK293 cell free culture (AID 720681)
Procedure, shortened: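 Blue fluorescence (Ex 405/Em 460 nm, triamterene-equivalent) was read immediately after pin transfer of compound or DMSO into medium (DMEM, 10% FBS) without cells.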

[12] = qHTS assay to test for compound auto fluorescence at 535 nm (green) in HEK293 cell free culture (AID 720682)
Procedure, shortened: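 Using fluorescein as calibrant, autofluorescence was quantified at 485/535 nm in cell-free DMEM containing 10% FBS after pintool addition of compound or vehicle.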

[13] = qHTS assay to test for compound auto fluorescence at 590 nm (red) in HEK293 cell free culture (AID 720683)
Procedure, shortened: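 Red-channel autofluorescence of compounds in culture medium (DMEM, 10% FBS), no cells, measured at 540/590 nm. Rose Bengal sodium is the reference fluorophore for equivalence.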

[14] = qHTS assay to test for compound auto fluorescence at 590 nm (red) in HepG2 cell free culture (AID 720684)
Procedure, shortened: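 Steps: dispense MEM/10% FBS medium, no cells; pin compound or DMSO vehicle; read red channel, Ex/Em 540/590 nm. Output given as Rose Bengal sodium equivalents.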

[15] = qHTS assay to test for compound auto fluorescence at 460 nm (blue) in HepG2 cell free culture (AID 720685)
Procedure, shortened: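 Compound (23 nL) or DMSO pinned into cell-free MEM with 10% FBS; blue fluorescence read at 405/460 nm excitation/emission, expressed as auto-fluorescence equivalency to triamterene.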

[16] = qHTS assay to test for compound auto fluorescence at 535 nm (green) in HepG2 cell free culture (AID 720686)
[17] = qHTS assay to test for compound auto fluorescence at 460 nm (blue) in HepG2 cells (AID 720687)
Procedure, shortened: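 Blue-channel autofluorescence (Ex/Em 405/460 nm, triamterene-equivalent) was measured after 1 hr compound exposure at 37 C, 5% CO2. Cells were HepG2, plated overnight at 37 C in MEM plus 10% FBS.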

[18] = biological target: Glucocorticoid receptor (Homo sapiens) (UniProt P04150); assay: qHTS assay to identify small molecule agonists of the glucocorticoid receptor (GR) signaling pathway (AID 720691; active = well fitted activation curve with a large enough effect in the signal ratio in the repeat runs, not every such curve was filed as active; the % refers to the signal ratio)
Chain of Glucocorticoid receptor (Homo sapiens) (P04150 whole entry, looked up): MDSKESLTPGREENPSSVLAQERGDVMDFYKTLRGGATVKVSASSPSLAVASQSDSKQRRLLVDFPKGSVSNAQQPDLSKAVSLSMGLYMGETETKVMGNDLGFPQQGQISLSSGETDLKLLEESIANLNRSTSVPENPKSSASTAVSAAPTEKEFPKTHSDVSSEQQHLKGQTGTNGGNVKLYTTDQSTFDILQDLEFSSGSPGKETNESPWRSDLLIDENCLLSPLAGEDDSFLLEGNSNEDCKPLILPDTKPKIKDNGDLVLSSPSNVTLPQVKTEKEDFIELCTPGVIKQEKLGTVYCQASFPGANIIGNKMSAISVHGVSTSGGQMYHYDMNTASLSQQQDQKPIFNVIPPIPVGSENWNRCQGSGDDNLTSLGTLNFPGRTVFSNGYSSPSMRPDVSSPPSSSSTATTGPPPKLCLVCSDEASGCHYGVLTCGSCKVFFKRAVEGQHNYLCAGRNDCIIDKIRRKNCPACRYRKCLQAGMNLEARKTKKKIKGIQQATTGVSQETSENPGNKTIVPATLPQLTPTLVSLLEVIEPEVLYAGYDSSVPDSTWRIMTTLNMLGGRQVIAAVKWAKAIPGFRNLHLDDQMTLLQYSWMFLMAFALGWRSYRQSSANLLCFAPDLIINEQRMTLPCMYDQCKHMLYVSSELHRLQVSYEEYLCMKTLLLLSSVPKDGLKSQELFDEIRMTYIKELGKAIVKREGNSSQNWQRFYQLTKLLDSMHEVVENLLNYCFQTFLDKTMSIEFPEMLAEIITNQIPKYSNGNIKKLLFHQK
Procedure, shortened: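 Agonist mode in a HeLa line carrying a GRE-controlled beta-lactamase reporter. Compounds act for 18 h at 37 C before a 2 h room-temperature FRET substrate step and fluorescence reading.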

[19] = qHTS assay to test for compound auto fluorescence at 590 nm (red) in HEK293 cells (AID 720679)
Procedure, shortened: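 HEK293 cells (2,000/well, 10% dialyzed FBS) attached 4-5 hr, then dosed with compound or DMSO and incubated overnight at 37C, 5% CO2. Red fluorescence read at 540/590 nm, Rose Bengal sodium as reference fluorophore.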

[20] = biological target: Glucocorticoid receptor (Homo sapiens) (UniProt P04150); assay: qHTS assay to identify small molecule antagonists of the glucocorticoid receptor (GR) signaling pathway (AID 720692; active = well fitted inhibition curve with a large enough effect in the signal ratio in the repeat runs, not every such curve was filed as active; the % refers to the signal ratio)
Procedure, shortened: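 Cells plated, rested 4 h at 37 C/5% CO2; compounds in DMSO pin-transferred; dexamethasone added to 5 nM final; 18 h at 37 C; B/G FRET substrate added, 2 h room temperature; fluorescence measured.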
% is scaled to controls: 0 for no effect and ±100 for the full control effect.

C[C@@H]1O[C@@H](O[C@@H]2[C@@H](O)[C@H](OCCc3ccc(O)c(O)c3)O[C@H](CO[C@@H]3O[C@H](CO)[C@@H](O)[C@H](O)[C@H]3O)[C@H]2OC(=O)/C=C/c2ccc(O)c(O)c2)[C@H](O)[C@H](O)[C@H]1O
inactive: outcome [1] | Potency [2] | outcome [3] | Potency [4] | outcome [5] | Potency [6] | outcome [7] | outcome [8] | outcome [9] | outcome [10] | outcome [11] | outcome [12] | outcome [13] | outcome [14] | outcome [15] | outcome [16] | outcome [17] | Potency [18]

CCCCCCCCOS(=O)(=O)O
inactive: outcome [1] | Potency [2] | outcome [3] | Potency [4] | outcome [5] | Potency [6] | outcome [7] | outcome [8] | outcome [9] | outcome [19] | outcome [10] | outcome [11] | outcome [12] | outcome [13] | outcome [14] | outcome [15] | outcome [16] | outcome [17] | Potency [18]

CCCCCCOC(=O)CC
inactive: outcome [1] | Potency [2] | outcome [3] | Potency [4] | outcome [5] | Potency [6] | outcome [7] | outcome [8] | outcome [9] | outcome [19] | outcome [10] | outcome [11] | outcome [12] | outcome [13] | outcome [14] | outcome [15] | outcome [16] | outcome [17] | Potency [18] | outcome [20]

CC1(CO)CN(c2ccccc2)NC1=O (stereo unspecified)
inactive: outcome [1] | Potency [2] | outcome [3] | Potency [4] | outcome [5] | Potency [6] | outcome [7] | outcome [8] | outcome [9] | outcome [19] | outcome [10] | outcome [11] | outcome [12] | outcome [15] | outcome [16] | outcome [17]

C=COCCOCCOCCOC=C
inactive: outcome [1] | Potency [2] | outcome [3] | Potency [4] | outcome [5] | Potency [6] | outcome [7] | outcome [8] | outcome [9] | outcome [10] | outcome [11] | outcome [12] | outcome [14] | outcome [15] | outcome [16] | outcome [17] | Potency [18]

O=C(CCNNC(=O)c1ccncc1)NCc1ccccc1
inactive: outcome [1] | Potency [2] | outcome [3] | Potency [4] | outcome [5] | Potency [6] | outcome [7] | outcome [8] | outcome [9] | outcome [19] | outcome [10] | outcome [11] | outcome [12] | outcome [13] | outcome [14] | outcome [15] | outcome [16] | outcome [17] | Potency [18]

COc1ccc(C2CNC(=O)C2)cc1OC1CCCC1 (stereo unspecified)
inactive: outcome [1] | Potency [2] | outcome [3] | Potency [4] | outcome [5] | Potency [6] | fluorescence, relative to Rose Bengal [7] -0.195% [at 18.6 µM] | fluorescence, % of fluorescein control [8] 0.104% [at 18.6 µM] | fluorescence, % of triamterene [9] 0.004% [at 18.6 µM] | fluorescence, % of fluorescent control [19] -0.255% [at 18.6 µM] | fluorescence, % of fluorescein [10] 0.0387% [at 18.6 µM] | fluorescence, % of fluorescent control [11] -0.0755% [at 18.6 µM] | activity change [12] 0.0153% [at 18.6 µM] | fluorescence, % of fluorescent control [13] -0.222% [at 18.6 µM] | fluorescence, % of Rose Bengal [14] 0.472% [at 18.6 µM] | fluorescence, % of fluorescent control [15] -0.0095% [at 18.6 µM] | fluorescence, % of fluorescein control [16] -0.0056% [at 18.6 µM] | fluorescence, % of fluorescent control [17] -0.0914% [at 18.6 µM] | Potency [18] | outcome [20]

CCCCNc1ccc(C(=O)OCCN(C)C)cc1
inactive: outcome [1] | Potency [2] | outcome [3] | Potency [4] | outcome [5] | Potency [6] | fluorescence, relative to Rose Bengal [7] -0.178% [at 18.6 µM] | fluorescence, % of fluorescein control [8] -0.0004% [at 18.6 µM] | fluorescence, % of triamterene [9] 0.259% [at 18.6 µM] | fluorescence, % of fluorescent control [19] 0.151% [at 18.6 µM] | fluorescence, % of fluorescein [10] -0.108% [at 18.6 µM] | fluorescence, % of fluorescent control [11] 0.0181% [at 18.6 µM] | activity change [12] -0.0203% [at 18.6 µM] | fluorescence, % of fluorescent control [13] -0.282% [at 18.6 µM] | fluorescence, % of Rose Bengal [14] 0.315% [at 18.6 µM] | fluorescence, % of fluorescent control [15] 0.0923% [at 18.6 µM] | fluorescence, % of fluorescein control [16] -0.0132% [at 18.6 µM] | fluorescence, % of fluorescent control [17] 0.0537% [at 18.6 µM] | Potency [18] | outcome [20]

O=S(=O)(O)CCN1CCN(CCO)CC1
inactive: outcome [1] | Potency [2] | outcome [3] | Potency [4] | outcome [5] | Potency [6] | outcome [7] | outcome [8] | outcome [9] | outcome [10] | outcome [11] | outcome [12] | outcome [13] | outcome [14] | outcome [15] | outcome [16] | outcome [17] | Potency [18]

CCCCCCCCCCCCCC
inactive: outcome [1] | Potency [2] | outcome [3] | Potency [4] | outcome [5] | Potency [6] | outcome [7] | outcome [8] | outcome [9] | outcome [19] | outcome [10] | outcome [11] | outcome [12] | outcome [13] | outcome [14] | outcome [15] | outcome [16] | outcome [17]

CCOC(=O)/C=C/c1ccccc1
inactive: outcome [1] | Potency [2] | outcome [3] | Potency [4] | outcome [5] | Potency [6] | outcome [7] | outcome [8] | outcome [19] | outcome [10] | outcome [11] | outcome [12] | outcome [13] | outcome [15] | outcome [16] | outcome [17]

OCCCCC(O)CO (stereo unspecified)
inactive: outcome [1] | Potency [2] | outcome [3] | Potency [4] | outcome [5] | Potency [6] | outcome [8] | outcome [9] | outcome [19] | outcome [10] | outcome [11] | outcome [12] | outcome [14] | outcome [15] | outcome [16] | outcome [17] | Potency [18] | outcome [20]

Cc1c(I)c(=O)n(-c2ccccc2)n1C
inactive: outcome [1] | Potency [2] | outcome [3] | Potency [4] | outcome [5] | outcome [7] | outcome [8] | outcome [9] | outcome [19] | outcome [10] | outcome [11] | outcome [12] | outcome [14] | outcome [15] | outcome [16] | outcome [17] | Potency [18]
